PubChem BioAssay
Activity calls are given as the source filed them.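 Rule for the calls, unless noted: active = inhibition at or above 50% at 10 µM; inactive = inhibition below 50%.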

How the values were obtained:
[1] = inhibitors of TNFa-induced NFkB p65 translocation, primary screen, imaging, HUVEC, MLSMR starter and 10KST1 sets (AID 438;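 active = inhibition above 20% together with a positive visual image hit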;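 note: compound added about 3h40 before a 20 min TNFalpha stimulation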;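 for inhibition: signal is the nuclear over cytoplasmic p65 intensity ratio per well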); conditions: HUVEC TNFa-induced p65 nuclear translocation; cell count: measured here: nuclei count (cytotoxicity indicator), at 2.08 µM; inhibition: at 2 µM, stronger effect = higher value, 0% TNFa-plus-vehicle, 100% no-TNFa wells
[2] = reduction of polyQ htt aggregates in cells – imaging, exon1htt(103Q)mCFP cells, high-content imaging, primary screen (AID 483;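 active = visual image review flags a hit and inhibition of aggregation exceeds 20%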;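 note: compound exposure lasted 3 days before fixation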;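 for nuclei count: percent of the per-plate median nuclei count of sample wells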); conditions: exon1htt(103Q)mCFP cell line, aggregate imaging, at 2 µM; inhibition of aggregation: stronger effect = higher value; nuclei count: measured here: cell count, toxicity
[3] = endothelial E-selectin expression blockers – imaging, HUVEC, immunofluorescence, MLSMR starter and 10KST1 sets, primary screen (AID 487;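 active = visually confirmed hit in the image check and inhibition above 20%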;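 for inhibition: signal is fraction of cell area covered by stained E-selectin grains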;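 for nuclei count: 100% = median nuclei count of all wells on the same plate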); conditions: HUVEC TNFalpha-induced E-selectin immunofluorescence imaging, at 2 µM; inhibition: stronger effect = higher value; nuclei count: measured here: cell number, toxicity
[4] = molecular target: Voltage-gated potassium channel subunit beta-2 (Rattus norvegicus) (UniProt P62483); assay: inhibitors of rat Kvbeta2 reductase activity – biochemical, NADPH fluorescence, primary screen (AID 622;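 active = fluorescence slope higher than the sample average by over 3 SD, cut at about -0.22 in these data, passing the limit was not always enough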;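 note: slope of raw intensity against log time taken from 70 to 1610 s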); conditions: recombinant KvBeta, 4-cyanobenzaldehyde reduction, at 10 µM, stronger effect = higher value
Chain of Voltage-gated potassium channel subunit beta-2 (Rattus norvegicus) (P62483 whole entry, looked up): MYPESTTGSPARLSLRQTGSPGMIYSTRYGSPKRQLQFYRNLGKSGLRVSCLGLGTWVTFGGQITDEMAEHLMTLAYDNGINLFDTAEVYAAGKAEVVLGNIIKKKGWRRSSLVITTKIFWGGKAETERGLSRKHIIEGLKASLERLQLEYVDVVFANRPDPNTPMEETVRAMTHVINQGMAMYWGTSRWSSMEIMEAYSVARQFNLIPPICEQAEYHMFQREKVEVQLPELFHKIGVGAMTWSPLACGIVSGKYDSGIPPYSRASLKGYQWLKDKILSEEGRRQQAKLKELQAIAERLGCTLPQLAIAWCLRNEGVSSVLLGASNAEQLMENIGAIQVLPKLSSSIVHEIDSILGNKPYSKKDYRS

[5] = molecular target: Voltage-gated potassium channel subunit beta-2 (Rattus norvegicus) (UniProt P62483); assay: enhancers of rat Kvbeta2 NADPH turnover – biochemical, NADPH fluorescence, primary screen (AID 623;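 active = NADPH fluorescence slope more negative than the mean of all samples by about 3 SD, 99.7% confidence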;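 note: fluorescence intensity change per second fitted from 20 to 320 s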); conditions: Recombinant KvBeta, NADPH fluorescence decrease slope, 10 min; at 10 µM; stronger effect = lower value
[6] = molecular target: Alpha-2C adrenergic receptor (Homo sapiens) (UniProt P18825); assay: compounds altering alpha2C-coupled GIRK flux – cell-based, HEK293 alpha2C/GIRK1/2, thallium flux, primary screen (AID 624;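 active = fluorescence slope after compound addition differing from the mean of all screened samples at 99.7% confidence, in either direction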;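 note: slope of fluorescence ratio to pre-addition baseline per second over 15 to 24 s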); conditions: thallium flux BTC fluorescence, at 10 µM, actives lie on both sides
Chain of Alpha-2C adrenergic receptor (Homo sapiens) (P18825 whole entry, looked up): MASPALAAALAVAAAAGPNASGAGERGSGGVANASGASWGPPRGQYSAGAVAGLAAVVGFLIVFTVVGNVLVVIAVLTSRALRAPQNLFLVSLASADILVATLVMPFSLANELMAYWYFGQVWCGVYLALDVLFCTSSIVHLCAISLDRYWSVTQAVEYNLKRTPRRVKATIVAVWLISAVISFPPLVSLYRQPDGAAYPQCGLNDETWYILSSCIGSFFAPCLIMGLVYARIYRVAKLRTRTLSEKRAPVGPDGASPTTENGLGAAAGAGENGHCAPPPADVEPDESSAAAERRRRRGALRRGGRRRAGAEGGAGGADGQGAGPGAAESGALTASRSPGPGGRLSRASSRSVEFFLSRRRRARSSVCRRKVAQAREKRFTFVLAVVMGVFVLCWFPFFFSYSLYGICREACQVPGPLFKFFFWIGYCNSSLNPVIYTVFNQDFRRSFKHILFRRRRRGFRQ

[7] = blockers of RIG-like receptor reporter activation – cell-based, Sendai virus stimulus, luciferase, 10K MLSCN set, TLR/RLR signaling modifier project, primary screen (AID 602276); conditions: HEK293 RL24 IRF3 luciferase reporter, at 10 µM, stronger effect = higher value;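 note: firefly luciferase from ISG56 promoter only with Renilla not read in this screen; 0% = Sendai virus plus DMSO and 100% = medium plus DMSO without virus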
[8] = TLR3 IRF3 reporter activation blockers – cell-based, poly I:C stimulus, luciferase, 10K MLSCN set, primary screen (AID 602277;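 active = inhibition of the reporter signal at or above 50%; inactive = inhibition below 50%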); conditions: HEK293-TLR3 RL24 IRF3 luciferase reporter, at 10 µM, stronger effect = higher value

| Compound | cell count [1] | inhibition [1] | inhibition of aggregation [2] | nuclei count [2] | inhibition [3] | nuclei count [3] | fluorescence slope [4] | NADPH fluorescence slope [5] | slope [6] | inhibition [7] | inhibition [8] |
| --- | --- | --- | --- | --- | --- | --- | --- | --- | --- | --- | --- |
| COc1ccccc1-c1nnc(NC(=O)c2ccc(S(=O)(=O)N(C)Cc3ccccc3)cc2)o1 | 391 | 6.1% (inactive) | 9.9% (inactive) | 92.8% | -6.7% (inactive) | 99.4% | -0.478 (inactive) | -1.3e-05 (inactive) | 0.00777 (inactive) | 14.7% (inactive) | 25.7% (inactive) |
| CSc1cccc(NC(=O)C2CCN(S(=O)(=O)c3ccc(F)cc3)CC2)c1 | 376 | -0.2% (inactive) | 10.8% (inactive) | 104% | -69.1% (inactive) | 115% | -0.353 (inactive) | 5.7e-05 (inactive) | 0.00752 (inactive) | 16.9% (inactive) | 39.3% (inactive) |
| COc1cccc(-c2csc3nnc(SCC(=O)c4ccc(NC(C)=O)cc4)n23)c1 | 452 | 0% (inactive) | 21.2% (inactive) | 106% | -116% (inactive) | 176% | -0.47 (inactive) | 0.000104 (inactive) | 0.00779 (inactive) | 8.19% (inactive) | 17.5% (inactive) |
| CC(C)CCn1c(NCCc2ccccc2)nc2c1c(=O)n(C)c(=O)n2C | 753 | -8% (inactive) | 1.3% (inactive) | 120% | -17.6% (inactive) | 108% | -0.409 (inactive) | -7.3e-05 (inactive) | 0.00481 (inactive) | 9.59% (inactive) | 32.1% (inactive) |
| CN1CCN(CC#CCC(O)(c2ccccc2)C2CCCC2)CC1 (stereo not drawn) | 415 | 2.2% (inactive) | -1.8% (inactive) | 99.7% | -21.3% (inactive) | 118% | -0.428 (inactive) | -4.8e-05 (inactive) | 0.00551 (inactive) | 7.06% (inactive) | 4.71% (inactive) |
| Cc1nc2ccccc2c2oc(C(=O)N3CCC(N4CCCCC4)CC3)cc12 | 591 | -4.4% (inactive) | -14.4% (inactive) | 100% | -12.1% (inactive) | 119% | -0.602 (inactive) | -3.1e-05 (inactive) | 0.00619 (inactive) | -0.549% (inactive) | 24% (inactive) |
| CC(C)C(NC(=O)c1ccccc1NC(=O)c1ccco1)C(=O)O (stereo not drawn) | 368 | 1.7% (inactive) | -3.4% (inactive) | 103% | -32.6% (inactive) | 115% | -0.622 (inactive) | -3.3e-05 (inactive) | 0.00599 (inactive) | 19% (inactive) | 21.5% (inactive) |
| O=C(c1ccccc1-c1ccccc1)N1CCN(c2ccccn2)CC1 | 384 | 7.8% (inactive) | -81.8% (inactive) | 17.3% | -93.4% (inactive) | 102% | -0.5 (inactive) | -3.6e-05 (inactive) | 0.00494 (inactive) | 43.1% (inactive) | 26.8% (inactive) |
| COc1ccc(-c2nnc(SCCC(=O)O)n2-c2ccccc2)cc1 | 348 | 2.5% (inactive) | -19.5% (inactive) | 107% | -10.9% (inactive) | 124% | -0.644 (inactive) | 1.6e-05 (inactive) | 0.00524 (inactive) | 12.1% (inactive) | 16.4% (inactive) |
| C=CCOC(=O)C1=C(C)OC(N)=C(C#N)C1c1ccc2c(c1)OCO2 (stereo not drawn) | 229 | 13.4% (inactive) | -3% (inactive) | 90.4% | 9.6% (inactive) | 136% | -0.602 (inactive) | -3.1e-05 (inactive) | 0.00567 (inactive) | -2.6% (inactive) | 7.38% (inactive) |
| O=C(CN(C1CCCCC1)S(=O)(=O)c1ccccc1)NCc1cccnc1 | 671 | 2% (inactive) | -28.8% (inactive) | 110% | -75.7% (inactive) | 119% | -0.308 (inactive) | -3e-05 (inactive) | 0.00649 (inactive) | 5.99% (inactive) | 13.7% (inactive) |
| CCN1C(=O)c2ccccc2S(=O)c2ccc(C(=O)NC3CC3)cc21 (stereo not drawn) | 533 | 0.6% (inactive) | 20.1% (inactive) | 74.1% | 6.3% (inactive) | 104% | -0.505 (inactive) | -2.6e-05 (inactive) | 0.0077 (inactive) | 17.3% (inactive) | 24% (inactive) |
| O=S1(=O)C=C(Oc2ccc(F)cc2)c2ccccc21 | 377 | -2.7% (inactive) | -8.6% (inactive) | 108% | -0.9% (inactive) | 111% | -0.321 (inactive) | -7.4e-05 (inactive) | 0.00496 (inactive) | 5.55% (inactive) | 7.32% (inactive) |
| O=C(NCc1ccccn1)C(C(=O)c1ccc(F)cc1)n1ccccc1=O (stereo not drawn) | 531 | -1.5% (inactive) | 3.1% (inactive) | 70.7% | -117% (inactive) | 219% | -0.472 (inactive) | -3.8e-05 (inactive) | 0.0066 (inactive) | -10.6% (inactive) | 3.51% (inactive) |
| CC(C)c1nnc(NC(=O)C2CCCCC2)s1 | 571 | -5.2% (inactive) | 22.8% (inactive) | 40.4% | 20.2% (inactive) | 76.2% | -0.421 (inactive) | -6.4e-05 (inactive) | 0.00517 (inactive) | -16.4% (inactive) | -54.8% (inactive) |
| CCCc1ccc(S(=O)(=O)NCCc2ccncc2)cc1 | 352 | -15.7% (inactive) | -25.5% (inactive) | 109% | -94.2% (inactive) | 121% | -0.585 (inactive) | -2.4e-05 (inactive) | 0.00524 (inactive) | -3.61% (inactive) | -11.2% (inactive) |
| Cc1ccc2cc3cc(C(=O)NCCN4CCOCC4)oc3nc2c1 | 760 | -5% (inactive) | 3.7% (inactive) | 105% | -36.3% (inactive) | 111% | -0.0588 (inactive) | -2.5e-05 (inactive) | 0.00283 (inactive) | 7.18% (inactive) | 8.18% (inactive) |
| Cc1cc(C)n(-c2nc(C)nc3sc4c(c23)CCC(C)C4)n1 (stereo not drawn) | 564 | -8.4% (inactive) | -2% (inactive) | 93.8% | -88% (inactive) | 121% | -0.465 (inactive) | 5.5e-06 (inactive) | 0.00248 (inactive) | -1.01% (inactive) | 32.1% (inactive) |
| Cn1c(-c2ccccc2)cc(=O)c2ccccc21 | 419 | -3.8% (inactive) | 2.5% (inactive) | 92.7% | -39.8% (inactive) | 118% | -0.457 (inactive) | 3.9e-05 (inactive) | 0.00556 (inactive) | 9.11% (inactive) | 16.3% (inactive) |
| Cc1cc(=O)n2nc(N3CCCC(C(=O)N4CCc5ccccc54)C3)sc2n1 (stereo not drawn) | 487 | -7.5% (inactive) | -1.6% (inactive) | 97% | -54.6% (inactive) | 103% | -0.324 (inactive) | -6.9e-05 (inactive) | 0.00401 (inactive) | 18.4% (inactive) | 37.1% (inactive) |
| CC1CCN(S(=O)(=O)c2cn(CC(=O)N3CCN(C)CC3)c(=O)c3ccccc23)CC1 | 278 | -8.5% (inactive) | -2.7% (inactive) | 91.6% | -28.3% (inactive) | 121% | -0.604 (inactive) | 5.5e-06 (inactive) | 0.00569 (inactive) | 0.28% (inactive) | 17.6% (inactive) |
| CCC1CCCCN1C(=O)Cn1c(C(=O)OC)cc2sc(Cl)cc21 (stereo not drawn) | 505 | -11.3% (inactive) | -19.4% (inactive) | 107% | 7.9% (inactive) | 94.4% | -0.388 (inactive) | -2e-05 (inactive) | 0.00448 (inactive) | 9.78% (inactive) | 34.6% (inactive) |
| CN(C)c1ccnc(NCc2ccccc2)c1C#N | 286 | 2.1% (inactive) | 19% (inactive) | 72.9% | -62% (inactive) | 112% | -0.411 (inactive) | -3.6e-05 (inactive) | 0.00526 (inactive) | -8.5% (inactive) | -26.6% (inactive) |
| CCOC(=O)c1cc(C)sc1N1C(=O)C2C3C=CC(C3)C2C1=O (stereo not drawn) | 223 | 3.3% (inactive) | -17.4% (inactive) | 97.5% | -37% (inactive) | 138% | -0.543 (inactive) | -8.1e-05 (inactive) | 0.00512 (inactive) | 16.2% (inactive) | 15.2% (inactive) |
| Cc1cccc2cc(CN(CC3CCCO3)C(=O)c3cnccn3)c(=O)[nH]c12 (stereo not drawn) | 257 | 18.6% (inactive) | 5.3% (inactive) | 45.1% | -41% (inactive) | 113% | -0.401 (inactive) | -9.9e-06 (inactive) | 0.00355 (inactive) | 8.77% (inactive) | 32.1% (inactive) |
| CC(C)CCNC(=O)Cn1c(NCCC(C)C)nc2c1c(=O)n(C)c(=O)n2C | 544 | -8.3% (inactive) | 28.1% (inactive) | 80.1% | -11.6% (inactive) | 102% | -0.623 (inactive) | 8.9e-06 (inactive) | 0.0069 (inactive) | 3.06% (inactive) | 33.2% (inactive) |
| CCC1Oc2ccc(C)cc2N(CC(=O)N(Cc2cccnc2)Cc2ccc(C)o2)C1=O (stereo not drawn) | 685 | -5.5% (inactive) | 13.1% (inactive) | 93.4% | -9.6% (inactive) | 103% | -0.599 (inactive) | -5e-05 (inactive) | 0.00383 (inactive) | 17.7% (inactive) | 24.3% (inactive) |
| O=C(NCc1ccco1)C(c1ccco1)N(C(=O)Cn1nnc2ccccc21)c1ccc2c(c1)CCC2 (stereo not drawn) | 329 | -8% (inactive) | -0.5% (inactive) | 103% | 23.8% (inactive) | 104% | -0.519 (inactive) | -6.5e-06 (inactive) | 0.00472 (inactive) | 14.9% (inactive) | 21.8% (inactive) |
